For test [1], the target named is Calcium and integrin-binding protein 1 (Homo sapiens) (UniProt Q99828). The experiment in a line: Validation qHTS for Identification of Calcium Integrin Binding protein 1 (CIB1) Competitor (AID 1508618). The following applies: CIB1-GST / FITC-alphaIIb peptide fluorescence polarization; series mostly up to 114 µM. The method, boiled down: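 Fluorescence polarization with 1 uM CIB1-GST and 100 nM FITC-alphaIIb peptide in HEPES pH 7.4, NaCl, 5 mM CaCl2, Tween20. Compounds at up to 114 uM final, preincubated with protein 15 min; read after 15 min more at RT.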
Chain of Calcium and integrin-binding protein 1 (Homo sapiens) (Q99828 whole entry, looked up): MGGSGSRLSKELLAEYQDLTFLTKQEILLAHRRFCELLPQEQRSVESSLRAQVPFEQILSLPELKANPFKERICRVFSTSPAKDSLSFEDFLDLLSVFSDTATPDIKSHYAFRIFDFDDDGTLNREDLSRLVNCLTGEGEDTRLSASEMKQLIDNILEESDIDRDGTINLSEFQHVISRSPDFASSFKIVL
For orientation: In qHTS, concentration-response curves come from the screen itself.

Test [2] shares this target. The experiment in a line: Primary qHTS for Identification of Calcium Integrin Binding Protein 1 (CIB1) Competitor (AID 1508620).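 Further: GST tagged CIB1 binding a fluorescein labelled alphaIIb integrin peptide tracer; top concentration of the series differs between compounds.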 The following applies: CIB1-GST / FITC-alphaIIb peptide fluorescence polarization; series mostly up to 57.7 µM. The method, boiled down: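 CIB1-GST (1 uM final) and compound incubated 15 min at room temperature before adding FITC-alphaIIb peptide tracer (100 nM final). Competition for binding read by fluorescence polarization (ex 480, em 540) after another 15 min at room temperature.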

A short description of test [3]: Primary qHTS for small molecule stabilizers of the endoplasmic reticulum resident proteome: Secreted ER Calcium Modulated Protein (SERCaMP) assay (AID 1508630). To be noted: SH-SY5Y GLuc-SERCaMP (Gaussia luciferase released on ER calcium loss) secretion, thapsigargin, luminescence; series mostly up to 38.4 µM. The gist of the method: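 GLuc-SERCaMP-expressing SH-SY5Y cells, pretreated 16 h with compound, are challenged with thapsigargin to empty ER calcium stores; after 4 h, coelenterazine is added directly to the medium and luminescence is imaged.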

Test [4] is described as follows: Counterscreen qHTS for small molecule stabilizers of the endoplasmic reticulum resident proteome: GLuc-NoTag assay (AID 1508627). Further: potency means the concentration at half of the fitted maximal effect. The following applies: Gaussia luciferase NoTag secretion counterscreen, luminescence, thapsigargin 100 nM for final 4 h; series mostly up to 76.4 µM. The method, boiled down:
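Luminescence of Gaussia luciferase secreted into the medium (coelenterazine, 0.07x final, unlysed cells) was the read-out. Human SH-SY5Y neuroblastoma cells constitutively secreting untagged GLuc received compound for 19 h, then 100 nM thapsigargin for 4 h.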
For orientation: The purpose of a counterscreen is to sort out artefacts and off-target activity.

The nature of test [5]: Confirmatory qHTS for small molecule stabilizers of the endoplasmic reticulum resident proteome: Secreted ER Calcium Modulated Protein (SERCaMP) assay (AID 1508628). Further: nearly all actives have a fitted effect of over 40% in size. Further: potency means the concentration at half of the fitted maximal effect. To be noted: SERCaMP secreted luciferase ER calcium/proteostasis reporter; series mostly up to 76.3 µM. The gist of the method:
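We seeded SH-SY5Y-GLuc-SERCaMP cells, added compounds (three concentrations in the primary run, eleven up to 76.6 uM in confirmation), incubated 16 h, depleted ER calcium with thapsigargin, and read luciferase 4 h later.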

Test [6] is described as follows: Cell Viability qHTS for small molecule stabilizers of the endoplasmic reticulum resident proteome (AID 1508629).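 Further: compound exposure about 46 h in total before the viability read.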 Further: potency means the concentration at half of the fitted maximal effect.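 On max response: human SH-SY5Y neuroblastoma cells carrying the GLuc-SERCaMP reporter.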 To be noted: cell viability counter-screen, 100 nM thapsigargin for final 4 h.
Test [7] can be described thus: A High-Content qHTS Against Drug Library for the Identification of Small Molecules that Inhibit DYT1 Early Onset Primary Dystonia-Associated Cell Pathology (AID 1645839; calls by dose curve). To be noted: HEK293 Flp-In EGFP-delE TorsinA, punctate imaging, 48 h; series mostly up to 91.7 µM. The gist of the method: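 In this high-content image screen, delE TorsinA mislocalization in inducible Flp-In 293 cells is scored as %pathology, with cell count serving as the counterscreen. Compound exposure lasts 48 h under tetracycline induction in reduced-serum medium.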

Test [8] concerns the target Cytochrome P450 2D6 (Homo sapiens) (UniProt P10635). The experiment in a line: Cytochrome P450 family 2 subfamily D member 6 (CYP2D6) small molecule antagonists: luciferase biochemical (cell-free) qHTS assay (AID 1645840; active means well fitted curve in the direction sought with a large enough effect in the repeat runs; an effect the other way counts as inactive or inconclusive; further: potency means the concentration at half of the fitted maximal effect; nearly all actives have a fitted effect of over 55% in size). To be noted: P450-Glo CYP2D6 enzyme, luciferin luminescence, 1 h; series mostly up to 57.4 µM. The gist of the method:
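P450-Glo luminescent screen: recombinant CYP2D6 enzyme–proluciferin substrate mix preincubated with compound 10 min at room temperature, then NADPH regeneration added for 1 h at room temperature. Detection reagent added for 20 min; luciferin light read as relative luminescence units.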

Test [9] has as its target Cytochrome P450 2C9 (Homo sapiens) (UniProt P11712). The test can be described thus: Cytochrome P450 family 2 subfamily C member 9 (CYP2C9) small molecule antagonists: luciferase biochemical (cell-free) qHTS assay (AID 1645842; active means well fitted curve in the direction sought with a large enough effect in the repeat runs; an effect the other way counts as inactive or inconclusive; further: nearly all actives have a fitted effect of over 55% in size). To be noted: P450-Glo CYP2C9 enzyme assay, luciferin luminescence; series mostly up to 57.4 µM. The method, boiled down:
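Luminescence, after 20 min with luciferin detection reagent, reflected CYP2C9 turnover during a 1 h NADPH-driven reaction at 37C. Enzyme-substrate mix contained 0.4% bovine serum albumin and was preincubated with compound 10 min at room temperature.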

Values joined by “and” are separate entries in the source; they are usually repeats but may differ in a detail not shown here. Equal values may be shown once. Results filed as inconclusive are left out. Where a call stands in place of a potency, no number is given. A number with no mark means an inactive call. Active and inactive are the calls of the source. Unless noted, the call rests on the fitted dose curve; in most records, active means well fitted curve in the direction sought with a large enough effect; inconclusive means small, poorly fitted or top-dose-only effect, or another doubt; inactive means no such curve, though single readings can be large; an effect the other way counts as inactive or inconclusive.

Chain of Cytochrome P450 2C9 (Homo sapiens) (P11712 whole entry, looked up): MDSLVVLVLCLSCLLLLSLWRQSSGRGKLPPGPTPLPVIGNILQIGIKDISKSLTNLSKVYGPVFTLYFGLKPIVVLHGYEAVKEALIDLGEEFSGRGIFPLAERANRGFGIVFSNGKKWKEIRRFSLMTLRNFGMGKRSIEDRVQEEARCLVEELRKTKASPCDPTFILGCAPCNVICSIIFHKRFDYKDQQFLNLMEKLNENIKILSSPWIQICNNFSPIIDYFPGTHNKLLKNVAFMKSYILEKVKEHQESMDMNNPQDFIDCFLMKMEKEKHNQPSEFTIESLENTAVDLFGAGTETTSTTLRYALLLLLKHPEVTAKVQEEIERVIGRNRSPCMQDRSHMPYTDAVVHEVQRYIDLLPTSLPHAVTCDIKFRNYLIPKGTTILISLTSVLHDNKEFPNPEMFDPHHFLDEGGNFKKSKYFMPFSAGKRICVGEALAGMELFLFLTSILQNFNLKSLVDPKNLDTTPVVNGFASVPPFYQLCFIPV
Chain of Cytochrome P450 2D6 (Homo sapiens) (P10635 whole entry, looked up): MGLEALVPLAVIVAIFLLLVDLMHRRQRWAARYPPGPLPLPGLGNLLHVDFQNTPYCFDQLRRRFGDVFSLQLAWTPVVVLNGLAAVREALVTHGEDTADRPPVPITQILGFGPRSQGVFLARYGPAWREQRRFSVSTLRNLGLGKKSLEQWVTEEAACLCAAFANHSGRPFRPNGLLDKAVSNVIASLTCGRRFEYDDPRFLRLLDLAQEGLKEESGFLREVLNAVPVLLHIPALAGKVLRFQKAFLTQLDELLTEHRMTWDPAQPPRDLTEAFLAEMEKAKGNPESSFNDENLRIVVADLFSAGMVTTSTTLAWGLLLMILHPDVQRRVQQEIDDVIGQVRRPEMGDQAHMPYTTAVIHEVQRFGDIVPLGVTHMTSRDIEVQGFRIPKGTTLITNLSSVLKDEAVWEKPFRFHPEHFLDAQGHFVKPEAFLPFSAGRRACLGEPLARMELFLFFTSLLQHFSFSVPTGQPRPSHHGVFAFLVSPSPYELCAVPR

Take `Oc1ccc2c3c1O[C@H]1c4[nH]c5c(c4C[C@@]4(O)[C@@H](C2)N(CC2CC2)CC[C@]314)C[C@@]1(O)[C@H]2Cc3ccc(O)c4c3[C@@]1(CCN2CC1CC1)[C@H]5O4`: the result in test [1] and in [2] was inactive. Also, the Potency result in test [3] was “inactive”.

As for `CCCN1CCC[C@H](c2cccc(O)c2)C1`, the result in test [1] was inactive. Also, the Potency result in test [3] is “inactive”.

Consider `CC[C@@]1(O)C(=O)OCc2c1cc1n(c2=O)Cc2cc3ccccc3nc2-1`, for which the outcome in test [1] and in test [2] was inactive. In addition, in test [3], the Potency entry was “inactive”.

For the compound `CC(=O)NCCc1c[nH]c2ccccc12`, the outcome in [1] and in [2] was inactive. Further, in test [3], the Potency result is “inactive”.

As to `CCCN1CCO[C@@H]2c3cc(O)ccc3OC[C@H]21`, in test [1], the outcome was inactive. Besides, the Potency result in test [3] was “inactive”.

As to `NC(=NCCC[C@H](N)C(=O)O)N[N+](=O)[O-]`, the result in [1] was inactive. In addition, the Potency result in test [3] is “inactive”.

On to `COC(=O)[C@@H](N)CCCN=C(N)N[N+](=O)[O-]`, for which the result in test [1] and in [2] was inactive. Moreover, the Potency entry in [3] was “inactive”.

`NCc1cc(=O)[nH]o1`: the result in test [1] was inactive. For the same compound, the Potency result in test [4], in [5] and in [3] was “inactive” throughout.

For `O=C(O)CC[N+](=O)[O-]`, the result in [1] was inactive.

As for `C[N+](C)(C)CC(=O)O`, the result in [1] was inactive.

Turning to `NC1CC1c1ccccc1` (stereo not given), the result in test [1] and in test [2] was inactive. The Potency result in test [3] is “inactive”.

For `CN1C2CCC1CC(OC(=O)c1cc(Cl)cc(Cl)c1)C2` (stereo not given), the outcome in test [1] was inactive.

For the compound `O=C(N[C@H]1CN2CCC1CC2)c1ccc(Cl)cc1`, the outcome in test [1] and in test [2] was inactive. The Potency entry in test [3] was “inactive”.

In the case of `NCCc1c[nH]c2ccc(O)cc12`, the outcome in [1] was inactive. In [3], the Potency entry was “inactive”.

For the compound `C/C=C(/C)C(=O)O[C@H]1C(C)=C2[C@H]([C@@H]1OC(=O)CCCCCCC)[C@@](C)(OC(C)=O)C[C@H](OC(=O)CCC)[C@@]1(O)[C@H]2OC(=O)[C@@]1(C)O`, the result in test [1] and in test [2] was inactive. The Potency result in test [4], in test [5] and in [3] was “inactive” throughout. Further, the Potency in test [6] was 251 nM (active) and 224 nM (active).

Turning to `Cc1nccc2c1[nH]c1ccccc12`, the result in [1] was inactive. Also, the Potency entry in test [3] is “inactive”.

`NC(=O)CN1CC(O)CC1=O` (stereo not given): in [1], the result was inactive.

With `CNCCc1ccc(O)c(O)c1`, the result in test [1] was inactive. For the same compound, the Potency is 11.2 µM (active) in [4] and 39.8 µM (active) in test [5]. Moreover, the max response in test [6] was 11.4%.

`S=C(NC1CCCCC1)N1CCC(c2cnc[nH]2)CC1`: the outcome in test [1] and in test [2] was inactive. For the same compound, the Potency entry in [3] was “inactive”.

`O=C(O)[C@@H]1CCN1`: the outcome in [1] was inactive. The Potency entry in [3] is “inactive”.

For the compound `C[C@@H](N)Cc1cnc[nH]1`, the outcome in [1] was inactive. In addition, the Potency result in [3] was “inactive”.

As for `CC(C)NC(C)Cc1ccc(I)cc1` (stereo not given), the result in [1] was inactive. Also, the Potency entry in [3] was “inactive”.

Regarding `C[C@]12N[C@H](Cc3ccccc31)c1ccccc12`, the outcome in [1] was inactive. Also, in test [3], the Potency entry was “inactive”.

Consider `CS(=N)(=O)CC[C@H](N)C(=O)O` (stereo not given in full), for which, in test [1], the result was inactive.

With `CCCN(CCC)C1CCc2ccc(O)cc2C1` (stereo not given), the outcome in test [1] was inactive. Moreover, the Potency result in test [3] was “inactive”.

For `NC1CCc2cc(O)c(O)cc2C1` (stereo not given), in test [1], the result was inactive. Further, the Potency entry in test [4] and in [5] was “inactive” each time. In test [6], the max response was 25.8%.

With `c1ccc(CCCN2CCN(CCOC(c3ccccc3)c3ccccc3)CC2)cc1`, the outcome in [1] and in test [2] was inactive. The Potency result in [3] was “inactive”.

Turning to `CC(=O)[C@H]1CCC2C3CC[C@H]4C[C@H](O)CC[C@]4(C)C3CC[C@@]21C` (stereo not given in full), the outcome in test [1] was inactive. Moreover, the Potency result in test [3] was “inactive”.

In the case of `O=C(O)Cc1cnc[nH]1`, in test [1], the outcome was inactive. Further, in test [3], the Potency result is “inactive”.

In the case of `NC(N)=NOCCC(N)C(=O)O` (stereo not given), in test [1], the result was inactive. The Potency result in test [3] is “inactive”.

Regarding `CNCCc1c[nH]c2ccc(O)cc12`, the outcome in [1] was inactive.

As to `Cn1cnc(CCN)c1`, the result in test [1] was inactive.

`C=CCN1CC[C@]23CCCCC2[C@H]1Cc1ccc(O)cc13` (stereo not given in full): the outcome in [1] was inactive. Besides, the Potency result in test [4] was “inactive”.

For `C[C@@H]1O[C@H](C[N+](C)(C)C)C[C@H]1O`, the result in test [1] was inactive. Further, in test [3], the Potency result was “inactive”.

`CC(Cc1ccc(O)cc1)NCC(O)c1cc(O)cc(O)c1` (stereo not given): the result in test [1] and in test [2] was inactive. The Potency result in test [3], in test [7] and in test [9] was “inactive” each time. For the same compound, the Potency in test [8] was 11 µM (active).

Values taken from PubChem BioAssay (NCATS).
